The molecules below were run against Fibroblast growth factor 2 (Homo sapiens) (UniProt P09038) (assay: basic fibroblast growth factor binding to printed compounds – biochemical, small-molecule microarray, 635/667 nm fluorescence, primary screen (AID 1133)). Settings: FGF2, fluorescence 635/667, higher = more signal.
Sequence of Fibroblast growth factor 2 (Homo sapiens) (P09038 whole entry, looked up): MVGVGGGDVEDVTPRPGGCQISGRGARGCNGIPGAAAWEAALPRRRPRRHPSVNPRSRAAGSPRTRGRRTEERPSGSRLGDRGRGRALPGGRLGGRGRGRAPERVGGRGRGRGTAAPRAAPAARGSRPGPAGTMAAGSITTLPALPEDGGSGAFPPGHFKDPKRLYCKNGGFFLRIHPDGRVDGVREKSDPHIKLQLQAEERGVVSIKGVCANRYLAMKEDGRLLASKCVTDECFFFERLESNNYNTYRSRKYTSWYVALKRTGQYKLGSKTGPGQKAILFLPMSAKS
Molecule CC#CC(=O)Oc1ccccc1C=CC(=O)OCC has a composite z-score of 0.524. CC(C)CNC(=O)[C@@]1(Cc2ccccc2I)c2ccccc2C(=O)N(C2CCCCC2)[C@H]1c1ccc(CO)cc1 gave a composite z-score of 0.99. With O=C(c1ccccc1)N1C(=O)[C@]2(COC(c3ccc(OCCCO)cc3)=N2)Cc2ccccc21 the composite z-score was 1.1. CC(C)(C)OC(=O)CC[C@]1(C(=O)N2CCOCC2)N=C(c2ccc(OCCCO)cc2)O[C@H]1c1ccccc1N=[N+]=[N-] gave a composite z-score of 0.449. With COCCOC(=O)N1C(=O)[C@@]2(c3cc(C#CCC(C(=O)OC)C(=O)OC)ccc31)[C@H](c1ccccc1OCCO)N1[C@H](c3ccccc3)[C@H](c3ccccc3)OC(=O)[C@H]1[C@@H]2C(=O)NC[C@H](O)c1ccccc1 the composite z-score was 1.83. Work on COCCCNC(=O)[C@]1(CCC(=O)OC(C)(C)C)N=C(c2ccc(OCCCO)cc2)O[C@@H]1c1ccccc1CN=[N+]=[N-] yielded a composite z-score of 1.09. For CCOC(=O)C1=C[C@@H](C(C)(C)C)N(S(=O)(=O)c2ccc(C)cc2)[C@H]1c1ccc(F)cc1, the composite z-score was 0.553. COc1cc(NN2C(C(O)c3ccco3)C=CC3C(=O)N(c4ccccc4)C(=O)C32)cc(OC)c1OC (configuration not stated) gave a composite z-score of -0.132. Molecule CCC(CC)C(O)C1C=CC2C(=O)NC(=O)C2N1Nc1ccc(Cl)cc1Cl (configuration not stated) has a composite z-score of -0.0832. In the case of CCCC[C@H]1OB(O)C[C@H]2C1=C(COC)Cn1c(=O)n(-c3ccccc3)c(=O)n12, the composite z-score is reported as -1.06. Molecule C=C(COC)/C(=C/C[C@@H](OC(C)=O)c1ccc(OCCO)cc1)c1cnc2ccccc2c1 has a composite z-score of 1.55. CN(C)C(=O)[C@@]1(CCS(=O)(=O)c2ccccc2)COC(c2ccc(OCCCO)cc2)=N1 showed a composite z-score of -0.0861.

Source: PubChem BioAssay
